About 100 (0.1%) of roughly 96,000 compounds were called active. Shown is part of a subset that was picked to be rich in actives. Results with a measured potency or affinity are listed apart. Unmarked numbers belong to inactive results.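 How the source made its calls: active means displacement above 50% at 20 µM plus a fluorescence interference ratio under 1.5; inactive means the rest.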

The test concerns the target Bcl-2-like protein 10 (Homo sapiens) (UniProt Q9HD36). The test can be described thus: displacers of TR3 peptide from Bcl-B, primary screen, selectivity assay for Bfl-1 inhibitor project, biochemical, fluorescence polarization, FITC-TR3 peptide (AID 748).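 Further: plate controls were wells without compound for no effect and wells lacking Bcl-B protein for full effect.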 The settings on record: FP displacement of FITC-TR3 peptide from Bcl-B; at 20 µM; stronger effect = higher value.
On to `CCCCC(=O)Nc1cccc(NC(=O)CC)c1`, for which the displacement was -6.1%.
Regarding `Cc1cc(-c2csc(N)n2)c(C)n1CCC(C)C`, the displacement is 1.9%.
As to `O=C(Nc1ccc2nn(-c3ccccc3)nc2c1)c1ccc2c(c1)OCO2`, the displacement is -30.3%.
For `Cc1cccc(N(C)S(=O)(=O)c2ccc3c(c2)CCC(=O)N3)c1`, the displacement is -24.5%.
In the case of `CN(C)S(=O)(=O)N(Cc1ccc(Br)cc1)c1ccccc1`, the displacement was 0%.
For `CCOc1cc(C(=O)OCC(=O)NCc2ccco2)cc(OCC)c1OCC`, the displacement was 33.3%.
Consider `CCOC(=O)C1CCN(Cc2nc3ccccc3c(=O)n2-c2ccc(F)cc2)CC1`, for which the displacement is -6.2%.
On to `Cc1ccc2c(Cl)cc(Cl)c(OCC(=O)NC(=O)NCc3ccco3)c2n1`, for which the displacement is -8%.
For the compound `COc1ccc(C(=O)OCC(=O)c2ccc(C3CCCCC3)cc2)cc1`, the displacement was 0.1%.
Regarding `COc1ccc(OCC(=O)Nc2cccc3cccnc23)cc1`, the displacement was -0.2%.
Take `O=C(CCC1CCCC1)N1CCN(S(=O)(=O)Cc2ccccc2)CC1`: the displacement was -7.6%.
In the case of `C=CCn1c(SCC(=O)NC2CCCC2)nc2scc(-c3ccco3)c2c1=O`, the displacement was 29.6%.
The same measure for `Brc1ccc(-c2cn3c(n2)CCc2ccc4cccnc4c2-3)cc1`: 1%.
The same measure for `O=C1CCCC2=C1C(c1ccco1)Nc1ccc(C(=O)c3ccccc3)cc1N2` (centres undefined): 22.2%; for `O=C(O)c1cn[nH]c1-n1cnnn1`: 0.2%.
The same measure for `CCCCC(=O)Nc1ccc(NC(=O)CCCC)nc1`: -8.6%; for `O=C(CSc1nnc2c3ccccc3c3ccccc3c2n1)Nc1ccccc1`: -29.6%; for `Cc1ccccc1C1CC(=O)NC2=C1C(=O)CCC2` (centres undefined): -1.2%.
As to `CCn1c(Cn2nnc(-c3ccccc3)n2)nnc1SCC(=O)Nc1ccc(N(C)C)cc1`, the displacement was 4.2%.
In the case of `O=C(C[n+]1ccc(C(=O)N/N=C/c2ccc(OCc3ccccc3)cc2)cc1)c1ccccc1`, the displacement is 46.7%.
On to `CCc1nnc(SCC(=O)Nc2ccccc2)nc1CC`, for which the displacement was -1.5%.
The same measure for `O=C(NCCCc1ccccc1)C1CCN(c2nnc(-n3cccc3)s2)CC1`: 6.7%.
`Cc1nc(=S)n(-c2ccccc2)[nH]1`: the displacement is -1.7%.
Consider `Cc1ccc(S(=O)(=O)N2CCOCC2)cc1C(=O)OCC(=O)N1c2ccccc2NC(=O)C1(C)C`, for which the displacement was 25%.
For `C/C(N)=C(/C#N)C(=O)CSc1nnc(Nc2ccccc2C)s1`, the displacement was 4.3%.
With `Cc1ccc2cc(C3C(C#N)=C(N)Oc4c3ccc3cccnc43)c(=O)[nH]c2c1` (centres undefined), the displacement was 5.4%.
To `O=C(NCCO)c1ccc2nc(-c3ccco3)c(-c3ccco3)nc2c1` belongs 26.6%.
To `O=CNCCCc1nc2ccccc2n1Cc1cccc2ccccc12` belongs 1.8%; to `COc1ccc(Cl)cc1N1C(=O)[C@@H]2C(c3cccc(OC)c3OC)=NO[C@@H]2C1=O`, 8.5%.
As for `CC(C)Oc1ccc(C(=O)Nc2ccc(N3CCCC3)cc2)cc1`, the displacement is 0%.
With `CC(C)Cn1c(N2CCN(C(=O)c3cccs3)CC2)nc2ccccc21`, the displacement was -1.5%.
Regarding `Cc1ccc(Cc2cnc(NC(=O)C3CCCO3)s2)cc1` (centres undefined), the displacement is 0.1%.
As for `Cc1csc(NC(=O)CSc2nnc(Cn3c(=O)sc4ccccc43)n2-c2ccccc2)n1`, the displacement was -8.5%.
As for `CCOc1ccccc1N(CC(=O)NC(C)(C)C)C(=O)Cn1nnc(-c2ccc(C)o2)n1`, the displacement is -3.4%.
Consider `COc1cc(C(=O)NC2CC3CCCC(C2)N3CC(=O)Nc2ccccc2)cc(OC)c1OC` (centres undefined), for which the displacement was -5.3%.
The same measure for `Cc1cccc(OCCCC(=O)Nc2ccc(N3CCCCC3)cc2)c1C`: -5.7%; for `CC(=O)Nc1ccc(S(=O)(=O)n2nc(-c3ccc(C)cc3)nc2N)cc1`: -2.3%.
In the case of `Cc1ccc(/C=N/NC(=O)c2cccs2)cc1[N+](=O)[O-]`, the displacement is -1.9%.
With `C=CCn1c(SCc2cc(=O)n3ccsc3n2)nc2scc(C3CC3)c2c1=O`, the displacement was -10.9%.
To `O=C(N/N=C/C1C(c2ccccc2)C1(Cl)Cl)c1cccc(Br)c1` (centres undefined) belongs -0.4%; to `NC(=O)Cn1c(=O)n(CCCC(=O)NC2CCN(Cc3ccccc3)CC2)c(=O)c2ccccc21`, 4.2%.
For `CCCNC(=O)c1c(N)n(-c2ccc3c(c2)OCO3)c2nc3ccccc3nc12`, the displacement was 8.6%.
Take `O=C(c1cc2c(s1)CCCCC2)N1CCN(c2ncccn2)CC1`: the displacement is -2.1%.
With `O=C(O)CN(c1ccc(F)cc1)S(=O)(=O)c1ccc2c(c1)OCCO2`, the displacement is -1.7%.
As to `COc1ccc(N2Cc3cccc(C(=O)N4CCN(C(=O)c5ccco5)CC4)c3C2=O)cc1`, the displacement is 36.1%.
`COc1ccccc1-n1c(C)nc2cc(C(=O)O)ccc21`: the displacement is -9.1%.
As for `Cc1cccc(C)c1NC(=O)CSc1nnc(-c2ccco2)c(-c2ccco2)n1`, the displacement is -4.1%.
Regarding `Cn1c2ccccc2c2c(C(=O)NCc3ccco3)cn(C3CCCCC3)c(=O)c21`, the displacement was 11.7%.
The same measure for `COc1ccc(C(C)=O)c2c(O)cccc12`: -7%; for `CC(C)(C)NC(=O)c1sccc1C(=O)O`: -1.7%.
For the compound `O=C(Nc1ccc(N2CCOCC2)cc1)c1ccc2nc(-c3ccco3)c(-c3ccco3)nc2c1`, the displacement is 0%.
With `CC(C)CN(C(=O)COC(=O)c1ccc2c(c1)NC(=O)CS2)C1CCS(=O)(=O)C1` (centres undefined), the displacement was 8.5%.
As to `Cc1cccc(OCCCC(=O)O)c1`, the displacement is -8.7%.
As for `CCCSc1nc(N)c2c3c(sc2n1)CN(C)CC3`, the displacement was 26.6%.
`COc1ccc(C(=O)N2CCOCC2)cc1Br`: the displacement was -9.8%.
For `CC(=O)c1ccc2c(c1)C1C=CCC1C(c1ccncc1)N2` (centres undefined), the displacement is -8.3%.
For `CCOC(=O)CNC(=O)c1c2c(nc3ccccc13)CCCC2`, the displacement is 7.2%.
With `CCOC(=O)COc1ccc(S(=O)(=O)N2CCc3ccccc3C2)cc1`, the displacement was 0.4%.
As to `Cc1cccc(Nc2nc(N)nc(CN3CCN(Cc4ccc5c(c4)OCO5)CC3)n2)c1`, the displacement was -2.8%.
Regarding `COc1ccccc1-c1nnc(NC(=O)C(C)SC2=NCCS2)s1` (centres undefined), the displacement was -10.4%.
Regarding `COC(=O)Cc1[nH]n(-c2nc3ccccc3s2)c(=O)c1C(C)=O`, the displacement is -6.8%.
Consider `Cc1ccc(NC(=O)CCn2nc(C)cc2C)c(C)c1`, for which the displacement is -5%.
Consider `CCCn1c(SCC(=O)NCCc2ccc(OC)c(OC)c2)nc2c1c(=O)n(C)c(=O)n2C`, for which the displacement is -14.2%.
Take `CCn1c(SCC(=O)c2ccc(O)c(O)c2)nnc1-c1ccc(C)cc1`: the displacement is 33%.
For the compound `O=C(NCc1ccccc1)c1ccc2nc(-c3ccco3)c(-c3ccco3)nc2c1`, the displacement is 29.5%.
To `Cc1cc(NC(=O)COC(=O)C2CCN(S(=O)(=O)c3cccc(Cl)c3Cl)CC2)no1` belongs 1.9%; to `Cc1cccc(-n2nnc(C(=O)NCc3ccc4c(c3)OCO4)c2N)c1`, -4.7%.
Consider `CCCCOc1ccc(C(=O)Nc2ccc(N3CCN(C)CC3)cc2)cc1`, for which the displacement was -3.7%.
Turning to `NC1=NS(=O)(=O)NC1c1cccc(Cl)c1` (centres undefined), the displacement is -0.7%.
`COc1ccc2nc(COC(=O)c3ccco3)c(C(C)=O)[n+]([O-])c2c1`: the displacement is 10.7%.
As to `O=C(CNC(=O)c1ccco1)OCc1cccc(Cl)c1`, the displacement was -8.6%.
Consider `O=C1CC(SC(=NCc2ccc3c(c2)OCO3)Nc2ccccc2)C(=O)N1c1ccccc1` (centres undefined), for which the displacement was 0.5%.
As to `COc1ccc(OCCCC(=O)NC(C)c2ccccc2)cc1` (centres undefined), the displacement was 3.5%.
The same measure for `O=C(Nc1ccccc1C(=O)N1CCOCC1)c1noc2c1CCCC2`: -1.4%.
As for `Cc1ccccc1C(=O)c1cccn1CC(=O)NCc1ccc2c(c1)OCO2`, the displacement is -0.3%.
As for `CCc1nnc(NC(=O)C(=O)NCCOC(=O)c2ccccc2Cl)s1`, the displacement was -14.4%.
For `CCc1ccc(-n2nc3ccc(NC(=O)c4ccc5c(c4)OCO5)cc3n2)cc1`, the displacement is -1%.
On to `CC(=O)Nc1nnc(SCC(=O)NCCOc2ccccc2)s1`, for which the displacement is -9.4%.
For the compound `CCSc1nc(N)c2c3c(sc2n1)CN(C)CC3`, the displacement was 1.8%.
In the case of `Cc1c(Cl)cccc1-n1c(SCC(=O)NCc2ccccc2Cl)nnc1-c1ccncc1`, the displacement was -10.8%.
For the compound `CCOCCCNC(=O)C1CCN(C(=O)N(C)C)CC1`, the displacement is 3.4%.
With `CC1(C)Cc2c(sc3c2c(=N)n(Cc2ccco2)c(=O)n3CC(=O)Nc2cccc(Cl)c2)CO1`, the displacement was -38.7%.
Consider `Cc1cc2c(c(=O)n1CC1CCCO1)C(c1ccco1)C(C#N)=C(N)O2` (centres undefined), for which the displacement is -1.3%.
Take `CC(C)n1c(SCCCc2ccccc2)nc2c1c(=O)[nH]c(=O)n2C`: the displacement is -3.8%.
Regarding `COc1ccc(CCNC(=O)c2c(-c3ccccc3)noc2C)cc1OC`, the displacement is -0.3%.
Turning to `COc1ccc(CNC(=O)c2noc3c2CCCC3)cc1`, the displacement is -8.9%.
On to `CCOC(=O)C1CCN(C(=O)Nc2ccc3nc(-c4ccco4)c(-c4ccco4)nc3c2)CC1`, for which the displacement was 95.6%.
For the compound `CC1Cc2nc(SCC(=O)NC3CCCCC3)n(C)c(=O)c2S1` (centres undefined), the displacement is -2.6%.
On to `CCCCC(=O)NC1=NC(=O)C(C)(C)S1`, for which the displacement is -8%.
Turning to `O=[N+]([O-])c1ccc(-c2ccc(/C=N/c3c(-c4ccco4)nc4ccccn34)o2)cc1`, the displacement was 7.3%.
On to `O=C1CC(C(=O)O)S/C(=N\NC(=O)c2ccccc2)N1` (centres undefined), for which the displacement was 0%.
Turning to `O=C(O)C(Cc1ccccc1)N1C(=O)c2ccccc2C1=O` (centres undefined), the displacement is 9.7%.
As for `CCN(CCO)c1ccc(-n2c(N)c(C(=O)OC)c3nc4ccccc4nc32)cc1`, the displacement was 12.6%.
Turning to `c1ccc(CSc2n[nH]c(-c3ccco3)n2)cc1`, the displacement is -8.3%.
`Cc1cc(-c2nnc(-c3cc4ccccc4oc3=O)o2)c(C)n1-c1ccccc1`: the displacement is 2.6%.
With `CCS(=O)(=O)C(=C1NCCO1)S(=O)(=O)CC`, the displacement was 1.6%.
Regarding `COc1cccc(C(=O)NC2CC3CCCC(C2)N3CC(=O)Nc2ccc(N(C)C)cc2)c1` (centres undefined), the displacement was 7.7%.
To `Cc1nnc(NC(=O)NC(C)N2C(=O)C3C4C=CC(C4)C3C2=O)s1` (centres undefined) belongs -30.5%; to `Cn1c(=O)[nH]c(=O)c2c1nc(Br)n2CC(O)c1ccccc1` (centres undefined), 6.4%.

The values above are taken from PubChem BioAssay AID748 (Sanford-Burnham Center for Chemical Genomics, 2007).
